Data from PubChem BioAssay AID1159580 (chemical genetic matrix, 2015).
“And” between values parts separate entries of the source, which are not always exact repeats. Equal entries are not always repeated. Hit rate of the full screen: of about 5,500 compounds, about 2,000 (36%) were called active. Another 18% or so got no clear call; they are omitted. No stated cut-off is given here; in the data, active means normalized growth mostly below about 0.91 (no sharp cut-off); inconclusive means no clear call, values can overlap the other calls; inactive means mostly above about 0.92. Some of the results follow. Some compounds were tested as several samples or in several runs, with calls that do not always agree.

Test: chemical genetic growth profiling, strain panel (AID 1159580);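 further: tested at 20 µM; growth read once vehicle control cultures reached saturation at 30 °C; 1 = growth at the plate median or of vehicle wells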
Details: growth OD

Measured: normalized growth

CCN(CC)CCCC(C)Nc1c2ccc(Cl)cc2nc2ccc(OC)cc12 (stereo unspecified)
0.743 (active) and 0.988 (inactive): S. cerevisiae deletion strains, locus YNL128W, strain TEP1, stronger effect = lower value
active: S. cerevisiae deletion strains, locus YJR075W, strain HOC1, stronger effect = lower value 0.813 | S. cerevisiae deletion strains, locus YKL009W, strain mrt4, stronger effect = lower value 0.863 | S. cerevisiae deletion strains, locus YKL085W, strain MDH1 (second series), stronger effect = lower value 0.93 | S. cerevisiae deletion strains, locus YKL085W, strain MDH1, stronger effect = lower value 0.93 | S. cerevisiae deletion strains, locus YKL190W, strain CNB1, stronger effect = lower value 0.79 | S. cerevisiae deletion strains, locus YKR001C, strain vps1, stronger effect = lower value 0.616 | S. cerevisiae deletion strains, locus YLL001W, strain dnm1, stronger effect = lower value 0.902 | S. cerevisiae deletion strains, locus YLR058C, strain SHM2, stronger effect = lower value 0.524 | S. cerevisiae deletion strains, locus YLR102C, strain apc9, stronger effect = lower value 0.855 | S. cerevisiae deletion strains, locus YLR113W, strain HOG1, stronger effect = lower value 0.741 | S. cerevisiae deletion strains, locus YLR268W, strain sec22, stronger effect = lower value 0.717 | S. cerevisiae deletion strains, locus YLR330W, strain CHS5, stronger effect = lower value 0.883 | S. cerevisiae deletion strains, locus YLR342W, strain FKS1 (second series), stronger effect = lower value 0.632 | S. cerevisiae deletion strains, locus YML032C, strain rad52, stronger effect = lower value 0.544 | S. cerevisiae deletion strains, locus YML124C, strain tub3, stronger effect = lower value 0.858 | S. cerevisiae deletion strains, locus YMR223W, strain ubp8, stronger effect = lower value 0.508 | S. cerevisiae deletion strains, locus YNL067W, strain RPL9B, stronger effect = lower value 0.703 | S. cerevisiae deletion strains, locus YNL153C, strain GIM3, stronger effect = lower value 0.819 | S. cerevisiae deletion strains, locus YNL183C, strain NPR1, stronger effect = lower value 0.644 | S. cerevisiae deletion strains, locus YNL233W, strain BNI4, stronger effect = lower value 0.756 | S. cerevisiae deletion strains, locus YNL307C, strain MCK1, stronger effect = lower value 0.622 | S. cerevisiae deletion strains, locus YNL322C, strain KRE1, stronger effect = lower value 0.794 | S. cerevisiae deletion strains, locus YNR052C, strain pop2, stronger effect = lower value 0.821 | S. cerevisiae deletion strains, locus YOL012C, strain htz1 2.88 [resistant] | S. cerevisiae deletion strains, locus YOL147C, strain pex11, stronger effect = lower value 0.6 | S. cerevisiae deletion strains, locus YOR061W, strain CKA2, stronger effect = lower value 0.71 | S. cerevisiae deletion strains, locus YOR069W, strain VPS5, stronger effect = lower value 0.848 | S. cerevisiae deletion strains, locus YOR144C, strain elg1, stronger effect = lower value 0.776 | S. cerevisiae deletion strains, locus YOR184W, strain ser1, stronger effect = lower value 0.59 | S. cerevisiae deletion strains, locus YOR231W, strain MKK1, stronger effect = lower value 0.686 | S. cerevisiae deletion strains, locus YOR290C, strain snf2, stronger effect = lower value 0.8 | S. cerevisiae deletion strains, locus YOR316C, strain cot1, stronger effect = lower value 0.751 | S. cerevisiae deletion strains, locus YPL055C, strain LGE1, stronger effect = lower value 0.746 | S. cerevisiae deletion strains, locus YPL241C, strain CIN2, stronger effect = lower value 0.914 | S. cerevisiae deletion strains, locus YPL256C, strain CLN2, stronger effect = lower value 0.797 | S. cerevisiae deletion strains, locus YPR167C, strain met16, stronger effect = lower value 0.866 | S. cerevisiae deletion strains, strain wtn01, stronger effect = lower value 0.665 | S. cerevisiae strains, strain wild type, stronger effect = lower value 0.755
inactive: S. cerevisiae deletion strains, locus YKL068W, stronger effect = lower value 1 | S. cerevisiae deletion strains, locus YKL160W, strain elf1, stronger effect = lower value 0.931 | S. cerevisiae deletion strains, locus YKR026C, strain gcn3, stronger effect = lower value 1.04 | S. cerevisiae deletion strains, locus YKR091W, strain srl3, stronger effect = lower value 1.02 | S. cerevisiae deletion strains, locus YLL026W, stronger effect = lower value 1.02 | S. cerevisiae deletion strains, locus YLL041C, strain sdh2, stronger effect = lower value 1.03 | S. cerevisiae deletion strains, locus YLR027C, strain aat2, stronger effect = lower value 0.964 | S. cerevisiae deletion strains, locus YLR039C, strain RIC1, stronger effect = lower value 0.949 | S. cerevisiae deletion strains, locus YLR221C, strain rsa3, stronger effect = lower value 0.993 | S. cerevisiae deletion strains, locus YLR258W, strain gsy2, stronger effect = lower value 0.954 | S. cerevisiae deletion strains, locus YLR262C, strain YPT6 (second series), stronger effect = lower value 0.992 | S. cerevisiae deletion strains, locus YLR262C, strain YPT6, stronger effect = lower value 0.945 | S. cerevisiae deletion strains, locus YLR320W, strain mms22, stronger effect = lower value 0.973 | S. cerevisiae deletion strains, locus YLR342W, strain FKS1, stronger effect = lower value 1.01 | S. cerevisiae deletion strains, locus YLR357W, strain rsc2, stronger effect = lower value 1.07 | S. cerevisiae deletion strains, locus YLR370C, strain arc18, stronger effect = lower value 0.955 | S. cerevisiae deletion strains, locus YLR371W, strain rom2, stronger effect = lower value 0.93 | S. cerevisiae deletion strains, locus YLR384C, strain iki3, stronger effect = lower value 1.04 | S. cerevisiae deletion strains, locus YLR418C, strain cdc73, stronger effect = lower value 0.959 | S. cerevisiae deletion strains, locus YML016C, strain PPZ1, stronger effect = lower value 1.01 | S. cerevisiae deletion strains, locus YML120C, strain ndi1, stronger effect = lower value 0.995 | S. cerevisiae deletion strains, locus YMR058W, strain fet3, stronger effect = lower value 0.961 | S. cerevisiae deletion strains, locus YMR078C, strain ctf18, stronger effect = lower value 0.954 | S. cerevisiae deletion strains, locus YMR125W, strain sto1, stronger effect = lower value 0.989 | S. cerevisiae deletion strains, locus YMR129W, stronger effect = lower value 1.04 | S. cerevisiae deletion strains, locus YMR205C, strain PFK2, stronger effect = lower value 0.973 | S. cerevisiae deletion strains, locus YMR231W, strain pep5, stronger effect = lower value 1.02 | S. cerevisiae deletion strains, locus YMR263W, strain SAP30, stronger effect = lower value 0.948 and 0.979 | S. cerevisiae deletion strains, locus YMR307W, strain GAS1, stronger effect = lower value 1.15 and 0.985 | S. cerevisiae deletion strains, locus YNL071W, strain lat1, stronger effect = lower value 1.02 | S. cerevisiae deletion strains, locus YNL175C, strain NOP13, stronger effect = lower value 0.992 | S. cerevisiae deletion strains, locus YNL197C, strain WHI3, stronger effect = lower value 1 | S. cerevisiae deletion strains, locus YNL209W, strain ssb2, stronger effect = lower value 0.985 | S. cerevisiae deletion strains, locus YNL224C, strain SQS1, stronger effect = lower value 0.959 | S. cerevisiae deletion strains, locus YNL248C, strain rpa49, stronger effect = lower value 1.01 | S. cerevisiae deletion strains, locus YNL250W, strain rad50, stronger effect = lower value 0.952 | S. cerevisiae deletion strains, locus YNL271C, strain bni1, stronger effect = lower value 1.02 | S. cerevisiae deletion strains, locus YNL298W, strain CLA4, stronger effect = lower value 1 | S. cerevisiae deletion strains, locus YNL322C, strain KRE1 (second series), stronger effect = lower value 1.01 | S. cerevisiae deletion strains, locus YNR049C, strain mso1, stronger effect = lower value 1.04 | S. cerevisiae deletion strains, locus YOL006C, strain TOP1, stronger effect = lower value 0.847 | S. cerevisiae deletion strains, locus YOR001W, strain rrp6, stronger effect = lower value 0.966 | S. cerevisiae deletion strains, locus YOR070C, strain gyp1, stronger effect = lower value 0.985 | S. cerevisiae deletion strains, locus YOR080W, strain dia2, stronger effect = lower value 1.03 | S. cerevisiae deletion strains, locus YOR083W, strain WHI5 (second series), stronger effect = lower value 0.955 | S. cerevisiae deletion strains, locus YOR083W, strain WHI5, stronger effect = lower value 0.97 | S. cerevisiae deletion strains, locus YOR106W, strain vam3, stronger effect = lower value 0.916 | S. cerevisiae deletion strains, locus YOR136W, strain idh2, stronger effect = lower value 0.928 | S. cerevisiae deletion strains, locus YOR265W, strain rbl2, stronger effect = lower value 1.02 | S. cerevisiae deletion strains, locus YOR270C, strain vph1, stronger effect = lower value 0.996 | S. cerevisiae deletion strains, locus YPL051W, strain arl3, stronger effect = lower value 0.961 | S. cerevisiae deletion strains, locus YPL078C, strain atp4, stronger effect = lower value 0.936 | S. cerevisiae deletion strains, locus YPL106C, strain sse1, stronger effect = lower value 0.984 | S. cerevisiae deletion strains, locus YPL240C, strain hsp82, stronger effect = lower value 0.998 | S. cerevisiae deletion strains, locus YPR119W, strain clb2, stronger effect = lower value 0.946 | S. cerevisiae deletion strains, locus YPR141C, strain kar3, stronger effect = lower value 1.04 | S. cerevisiae deletion strains, locus YPR163C, strain tif3, stronger effect = lower value 1.02
